High-throughput results (PubChem)
An excerpt weighted towards active compounds, which were near 2.1% of everything screened.
LMP1 NFkB inh = EBV LMP1-driven NF-kappaB luciferase reporter inhibitors, primary screen, cell-based, luminescence, single point | LMP1-induced NF-kappaB luciferase reporter cells | inhibition, % at 12.5 µM | hit rate 0.69% among 350,000 | AID 504558, 2011; in the data active means inhibition above about 41%;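 further: 0% = neutral control wells and 100% = reference inhibitor control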
aSyn UTR inh = MLPCN primary screen, SNCA 5' untranslated region | inhibition, % (tested at 7.5 µM) | alpha-synuclein 5'UTR reporter, inhibitor activity | hit rate 0.82% among 300,000; in the data active means inhibition above about 60%;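 further: H4 neuroglioblastoma cells stably carrying SNCA 5'UTR luciferase fusion; 0% = DMSO wells and 100% = positive control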
PAX8 inh HTS = inhibitors of PAX8-driven TPO luciferase reporter, primary screen, RMG-I cells, single concentration. hit rate 1.2% among 360,000. inhibition, % at 12.6 µM. SteadyGlo, 24 h;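 active means mean replicate inhibition at least 60% with every replicate also reaching 60%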;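 further: luciferase light reporting Pax8 driven TPO promoter activity; plate controls were median of neutral control wells for no effect and mitoxantrone controls for full effect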
Shn3 inh set2 = reduction of Shn3 3'UTR firefly luciferase signal, primary screen, Schnurri-3 inhibitor project, cell-based, Clone20 osteoblasts, set 2. Clone20 osteoblast Shn3 3'UTR firefly luciferase, 24 h. inhibition, % at 12.5 µM. hit rate 0.52% among 360,000. AID 588674, 2011;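 active means mean inhibition of at least 75% with every replicate also reaching 75%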;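 further: 0% = median of neutral control wells and 100% = pilot-screen positive control compound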
MITF TRPM1 inh = inhibitors of MITF-dependent TRPM1 promoter reporter, primary screen, cell-based, SK-MEL-5, single point, luciferase; inhibition, % at 12.5 µM; AID 488899, 2010; hit rate 0.83% among 330,000; SK-MEL-5 TRPM1 promoter luciferase, 24 h;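 active means mean inhibition across replicates of 60% or more, whatever share of single replicates reaches that level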
* marks the source's active call; other numbers are inactive results; . = no result given.

SMILES	LMP1 NFkB inh	aSyn UTR inh	PAX8 inh HTS	Shn3 inh set2	MITF TRPM1 inh
CCc1nc(SCC#N)c(C#N)cc1C	.	69*	.	.	.
CCC(=O)N1c2ccc(S(=O)(=O)N3CCN(c4ccc([N+](=O)[O-])cc4)CC3)cc2CC1C (stereo not drawn)	15	21	68*	84	2
CCC(C)(C)C1CCc2[nH]nc(C(=O)NC3CCCC3)c2C1 (stereo not drawn)	4	.	-41	5	-20
COc1ccc(/C=N/Nc2cc(C)nc3ccc(OC)cc23)c(OC)c1	70*	117*	87*	96*	85*
Cc1ccc(-n2c(C)cc(C(=O)COc3cccnc3[N+](=O)[O-])c2C)cc1	15	64*	-10	43	43
CC(=O)NC(c1ccc(Cl)cc1)c1ccc2cccnc2c1O (stereo not drawn)	63*	.	95*	87*	55
COc1cc2nc(N3CCN(c4cc(C)ccc4C)CC3)nc(N)c2cc1OC	4	95*	31	94*	12
COc1ccc(C#Cc2ccc3c(c2)O[C@@H](CN(C)C(=O)c2ccccn2)[C@H](C)CN([C@@H](C)CO)S3(=O)=O)cc1	.	.	65*	.	.
CCc1ccccc1OCC(=O)OCC(=O)Nc1cc(C)on1	1	.	0	10	5
CCSC1=N/C(=C\c2ccc(-c3ccccc3[N+](=O)[O-])o2)C(=O)S1	-4	-17	.	-12	8
O=[N+]([O-])c1cc(Br)c(Nc2ccccc2)c([N+](=O)[O-])c1	-3	33	84*	29	39
COc1cc(OC)cc(C(=O)O/N=C(\N)c2ccccn2)c1	.	-130	-11	-170	.
COc1ccccc1-c1csc2ncnc(Sc3nnnn3C)c12	6	.	18	13	2
CC1CCN(CCCOc2ccc(OCc3ccccc3)cc2)CC1	-4	-69	.	-7	-43
CN1CCc2c(n(CC(O)CNCc3ccccc3)c3ccccc23)C1=O (stereo not drawn)	-6	39	-1	40	2
CN1c2ccccc2C(C)(C)[C@]12C=Cc1cc(O)ccc1O2	-25	-7	.	87*	-4
COc1cc(OC)c2c(-c3cccc(-c4ccc(O)cc4)c3)cc(=O)oc2c1	8	.	41	6	36
CN1CCN(c2ccc([N+](=O)[O-])cc2C(=O)c2ccc(Br)cc2)CC1	-2	67*	28	30	13
C[C@@H]1CCCCO[C@H](CN(C)C(=O)C2CCCCC2)[C@H](C)CN([C@H](C)CO)C(=O)c2cc(NS(=O)(=O)c3ccc(Cl)cc3)ccc2O1	.	.	67*	.	.
Clc1cccc(Cl)c1CON/C=N/c1ncnc2sccc12	-9	-29	.	57	10
CCN(CC)C(=S)NC(=O)c1ccc(Cl)cc1Cl	0	1	.	-6	11
Cc1c(C(=O)OCc2ccccc2)[nH]c2c1C(=O)CC(c1ccco1)C2 (stereo not drawn)	15	34	.	86*	18
COc1ccccc1OCc1ccc(C(=O)c2ccccc2)cc1	63*	-49	-30	-6	-21
COc1ccc(-c2coc3c(C(=O)NCc4ccc(OC)c(OC)c4)cccc23)c(C)c1	.	.	51	90*	.
O=S(=O)(c1cccs1)N1CCc2ccccc21	-3	11	.	-7	2
SMILES	LMP1 NFkB inh	aSyn UTR inh	PAX8 inh HTS	Shn3 inh set2	MITF TRPM1 inh
Cc1c(C(=O)N(Cc2ccc(N(C)C)cc2)CC2CCCO2)oc2ccccc12 (stereo not drawn)	-1	2	9	19	6
CC[C@@H](NC(=O)[C@@H](Cc1ccccc1)NC(=O)CC[C@H]1O[C@@H](n2ccc(=O)[nH]c2=O)[C@H](O)[C@@H]1O)c1ccccc1	.	.	-14	9	.
Cn1nnnc1SCSc1nnnn1C	11	-2	.	11	4
CCOC(=O)C1(CCOc2ccccc2)CCN(Cc2ccc(O)c(Cl)c2)CC1	-7	108*	31	7	-1
COC(=O)c1cc(OC)c(OC)cc1NC(=S)Nc1cc(Cl)ccc1OC	-2	15	78*	-5	17
COc1ccc(-c2n(CC(=O)OC3CC(C)CCC3C(C)C)c3ccccc3[n+]2C)cc1 (stereo not drawn)	23	101*	2	92*	91*
CCOC(=O)C1CCN(C(=O)c2ccc(OCC(=O)Nc3cccc(C(F)(F)F)c3)c(OC)c2)CC1	26	13	31	89*	21
O=S(=O)(c1ccc(Cl)cc1)n1ccc2cccnc21	-5	-1	10	98*	1
CCCNC(=O)c1nnsc1S(=O)c1ccc(Cl)cc1 (stereo not drawn)	2	-54	79*	96*	67*
COc1cc2c(c(OC)c1OC)-c1ccc(SC)c(=O)cc1C(N)CC2 (stereo not drawn)	3	.	74*	1	50
C[C@H](CO)N1C[C@H](C)[C@H](CN(C)Cc2ccc(-c3ccccc3)cc2)Oc2ccc(NC(=O)CCCCCC(=O)Nc3ccccc3N)cc2C1=O	.	.	-12	.	.
C[C@@H]1CN([C@H](C)CO)C(=O)c2cc(NC(=O)Nc3ccc(F)cc3)ccc2O[C@@H](C)CCCCO[C@H]1CN(C)C(=O)Nc1ccc(F)cc1	.	.	86*	.	.
Cn1c(CCN2CCCC2)nc2cc(NS(=O)(=O)c3ccc(Cl)cc3)ccc21	-4	-11	101*	-3	16
CN(C)C(=O)c1ccc(-c2ccc3c(c2)[C@H]2[C@H](CCN2Cc2ccc4c(c2)OCO4)[C@H](CO)N3)cc1	.	.	0	.	.
Nc1ccn(C2OC(CO)C(O)C2O)c(=O)n1 (stereo not drawn)	.	.	.	67	.
CCCCNC(=O)C1(C)CCCCN1C(=O)c1cc(C)n(C(C)(C)C)n1 (stereo not drawn)	.	.	0	-18	.
C[C@@H]1CCCCO[C@@H](CN(C)C(=O)C2CCCCC2)[C@@H](C)CN([C@@H](C)CO)C(=O)c2cc(NS(=O)(=O)c3ccc(Cl)cc3)ccc2O1	.	.	32	.	.
CCOc1ccc(C(=O)Nc2nnc(SCC(=O)NCC3CCCO3)s2)cc1 (stereo not drawn)	61*	76*	-10	7	48
COc1ccc(CN2C(=O)C(C)Nc3ncnc(N4CCOCC4)c32)cc1 (stereo not drawn)	3	.	69*	16	15
CC(=NNC(=S)N1CCCC1)c1ccccn1	57*	.	50	82	.
O=C(Nc1cccc(S(=O)(=O)N2CCCCC2)c1)c1ccc([N+](=O)[O-])o1	-34	-268	76*	69	80*
Cc1ccc(NC(=O)CN(C)C(=O)Cc2ccc(Cl)c(Cl)c2)cc1	-6	-21	22	-6	-9
COc1ccc(-c2c[n+]3c(n2-c2ccc(C)cc2)CCCCC3)cc1	0	1	99*	.	51
C[C@@]12C(=O)N(Cc3ccccc3)CC(=O)N1[C@H](/C=C/c1ccccc1)[C@@H]1C(=O)N(c3ccccc3)C(=O)[C@@H]12	82*	19	0	.	-2
Cc1nn(-c2ccccc2)c(N2CCCC2)c1/C=N/NC(=O)c1ccccc1O	10	36	-2	-7	4
COc1cc2c(c(OC)c1OC)-c1ccc(N(C)CC(OC)OC)c(=O)cc1[C@@H](NC(C)=O)CC2	-11	84*	99*	-30	73*
